# Measured values as given in PubChem BioAssay (NCI).
# This is part of a sample that, as a whole, favours compounds with a hit. Of some 83,000 tested, about 20% had one in any assay.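 Assay: single dose, 48 h. Readout: percent growth (0 = no net growth; negative = cell death). Active: <10.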 Active and inactive are the calls of the source.
# Tested on: HCT-15 colon
# Assay: NCI-60 one-dose screen, 48 h (100 = growth as untreated, 0 = no growth, -100 = all killed)
# Settings: 10 µM unless noted
row,SMILES,growth
1,N#Cc1c(-c2ccc(Br)cc2)nc2c(N=Nc3ccc(S(N)(=O)=O)cc3)c(N)nn2c1N,94.3% (inactive)
2,CCN(CC)CCN1C(=O)c2c(c3c4ccccc4[nH]c3c3ccc4ccccc4c23)C1=O,-74.4% (active)
3,O=C(/C=C/c1ccccc1)N(C1CCCCC1)C1CCCCC1,86.3% (inactive)
4,CC1(C)CC[C@]2(CO)CC[C@]3(C)[C@](O)([C@H](O)C[C@@H]4[C@@]5(C)CCCNC(C)(C)[C@@H]5CC[C@]43C)[C@@H]2C1,88.5% (inactive)
5,Nc1nc(N(Cc2ccccc2)c2ccccc2)c2cn[nH]c2n1,49.8% (inactive)
6,CN1CC(c2ccc(Br)cc2)C(C(=O)c2ccc(Br)cc2)C12C(=O)Nc1ccccc12 (configuration not stated),59.5% (inactive)
7,Nc1nc(C(=O)N/N=C/c2ccc(F)cc2)nn1-c1ccc(S(N)(=O)=O)cc1,108% (inactive)
8,COc1ccc(-c2nc(SCC(=O)Nc3nc4ccc(C)cc4s3)[nH]c(=O)c2C#N)cc1OC,104% (inactive)
9,CNC(=O)NCC1OC(n2cnc3c(NC(=O)Nc4ccccc4)ncnc32)C2OC(=O)CC12 (configuration not stated),92.2% (inactive)
10,COc1ccc(NC(=O)c2ccc(Nc3ncnc4c3cnn4-c3cccc(F)c3)cc2)cc1,102% (inactive)
11,CC(C)NS(=O)(=O)/N=C1\NC(=O)NC1=C(Cl)Cl,86.3% (inactive)
12,Cc1ccc2cnc(N)c(C#Cc3cc(C(=O)Nc4ccc(CN5CCN(C)CC5)c(C(F)(F)F)c4)cnc3C)c2c1,-40.5% (active)
13,Cc1nn(-c2ccc([N+](=O)[O-])cc2)c2ncnc(N/N=C/c3ccccc3O)c12,26.2% (inactive)
14,CC(C)(C)OC(=O)CN1CCc2c(sc3ncnc(N4CCN(c5ccc(F)cc5)CC4)c23)C1,96.6% (inactive)
15,COC(=O)[C@@]1(C)CC[C@]2(C)CC[C@]3(C)C4=CC=C5C(=CC(=O)C(O)=C5C)[C@]4(C)[C@@H](O)C[C@@]3(C)[C@@H]2C1,1.43% (active)
16,Cc1cc(Cl)nc(N2CCN(CCNc3ccnc4cc(Cl)ccc34)CC2)n1,22.4% (inactive)
17,Cc1ccc(C)c2c1sc1nc(N3CCOCC3)c(C#N)c(=O)n12,102% (inactive)
18,COc1ccc2c(c1)CC[C@@H]1[C@@H]2CC[C@]2(C)c3c(cc(C#N)c4c3sc3ccccc34)C[C@@H]12,104% (inactive)
19,C=C1C(=O)O[C@H]2[C@H]1CC/C(COC(=O)NCc1ccc(Cn3c(=O)sn(-c4ccc(I)cc4)c3=O)cc1)=C\CC[C@@]1(C)O[C@@H]21,57% (inactive)
20,O=C(O)CC(C(=O)O)/C(=C\c1ccccc1)c1ccccc1 (configuration not stated),107% (inactive)
21,CCN(CC)CCOc1ccc(Nc2ncc3cc(-c4c(Cl)cccc4Cl)c(=O)n(CCOC)c3n2)cc1,12.9% (inactive)
22,O=C(c1ccc(Br)cc1)C(Br)C(c1ccc(Cl)cc1)C(c1ccccc1)[N+](=O)[O-] (configuration not stated),84.8% (inactive)
23,CN1CCOCCN(C)Cc2ccc3ccc(cc3c2)CN(C)CCOCCN(C)Cc2ccc3ccc(cc3c2)C1,73.2% (inactive)
24,COc1ccc(CN2C(=O)OC(C)(COC(C)=O)C2=O)cc1 (configuration not stated),102% (inactive)
25,CN(C)c1ccc(/C=N\NC(=O)c2ccc3nc(-c4ccc(Cl)cc4)[nH]c3c2)cc1,66.8% (inactive)
26,COCCn1cc(-c2csc(-c3c[nH]c4ccc(F)cc34)n2)c2cccnc21,14.7% (inactive)
27,C/C(Cc1ccc(Cl)cc1)=C(\c1ccc(OCCN2CCCCCC2)cc1)c1ccc(OC(=O)c2ccccc2)cc1,14.1% (inactive)

# Tested on: HT29 colon
# Assay: as above
# Settings: 10 µM unless noted
row,SMILES,growth
1,COCCn1cc(-c2csc(-c3c[nH]c4ccccc34)n2)c2cccnc21,11.6% (inactive)
2,CCN(CC)c1ccc(-c2cc(-c3cc(OC)c(OC)c(OC)c3)nc(N3CCC(O)CC3)c2C#N)cc1,-32.7% (active)
3,CN1C(=O)/C(=C/c2ccc(C(=O)Nc3ncc(Cc4cccc(C(F)(F)F)c4)s3)cc2)SC1=S,55.4% (inactive)
4,Nc1ncnc2c1N=C(c1ccc(Cl)cc1)CC(c1cccc(Nc3ccnc4cc(Cl)ccc34)c1)N2 (configuration not stated),36.3% (inactive)
5,COCCn1cc(-c2nc(-c3cc4cccnc4n3C)cs2)c2ccccc21,12.9% (inactive)
6,COC(=O)[C@]1(C)CCC[C@]2(C)[C@H]3C[C@@H]4[C@H]5[C@@H]6CC/C(=N\OCC/C(N)=N/O)[C@H]5[C@@]3(CC[C@H]21)CC4(C(C)C)O6,74.2% (inactive)
7,Cc1cccc(-c2nc(C(C)C)sc2-c2ccnc(NCCCNS(=O)(=O)c3ccc(Cl)cc3)c2)c1,16.9% (inactive)
8,O=C(/C=C/C12c3ccccc3C(c3ccccc31)C1C(=O)NC(=O)C12)c1ccc(Cl)cc1Cl (configuration not stated),1.07% (active)
9,CC(C)(C)CC(C)(C)Nc1c(-c2c(O)c3ccccc3oc2=O)nc2sc3ccccc3n12,34.8% (inactive)
10,CN(C)CCC(CCN(C)C)(C(=O)O)c1ccccc1,96.6% (inactive)
11,Cn1c(=O)[nH]c(=O)c2nc3c(nc21)-c1ccccc1C3=O,101% (inactive)
12,C=C(c1ccc(C(=O)O)c(F)c1)c1cc2c(cc1C)C(C)(C)CCC2(C)C,97.9% (inactive)
13,C=C1C(=O)O[C@H]2[C@H]1CC/C(COC(=O)C(=O)c1c[nH]c3ccc(Cl)cc13)=C\CC[C@@]1(C)O[C@@H]21,-52.7% (active)
14,N#Cc1c(-c2ccc(Br)cc2)nc2c(N=Nc3ccc(S(N)(=O)=O)cc3)c(N)nn2c1N,42.8% (inactive)
15,CCN(CC)CCN1C(=O)c2c(c3c4ccccc4[nH]c3c3ccc4ccccc4c23)C1=O,-45.5% (active)
16,O=C(/C=C/c1ccccc1)N(C1CCCCC1)C1CCCCC1,68.6% (inactive)
17,CC1(C)CC[C@]2(CO)CC[C@]3(C)[C@](O)([C@H](O)C[C@@H]4[C@@]5(C)CCCNC(C)(C)[C@@H]5CC[C@]43C)[C@@H]2C1,20.6% (inactive)
18,Nc1nc(N(Cc2ccccc2)c2ccccc2)c2cn[nH]c2n1,32.3% (inactive)
19,CN1CC(c2ccc(Br)cc2)C(C(=O)c2ccc(Br)cc2)C12C(=O)Nc1ccccc12 (configuration not stated),36% (inactive)
20,Nc1nc(C(=O)N/N=C/c2ccc(F)cc2)nn1-c1ccc(S(N)(=O)=O)cc1,98.5% (inactive)

row,SMILES,growth
1,COc1ccc(-c2nc(SCC(=O)Nc3nc4ccc(C)cc4s3)[nH]c(=O)c2C#N)cc1OC,107% (inactive)
2,CNC(=O)NCC1OC(n2cnc3c(NC(=O)Nc4ccccc4)ncnc32)C2OC(=O)CC12 (configuration not stated),110% (inactive)
3,COc1ccc(NC(=O)c2ccc(Nc3ncnc4c3cnn4-c3cccc(F)c3)cc2)cc1,104% (inactive)
4,CC(C)NS(=O)(=O)/N=C1\NC(=O)NC1=C(Cl)Cl,99% (inactive)
5,Cc1ccc2cnc(N)c(C#Cc3cc(C(=O)Nc4ccc(CN5CCN(C)CC5)c(C(F)(F)F)c4)cnc3C)c2c1,-62.7% (active)
6,Cc1nn(-c2ccc([N+](=O)[O-])cc2)c2ncnc(N/N=C/c3ccccc3O)c12,30.1% (inactive)
7,CC(C)(C)OC(=O)CN1CCc2c(sc3ncnc(N4CCN(c5ccc(F)cc5)CC4)c23)C1,98.7% (inactive)
8,COC(=O)[C@@]1(C)CC[C@]2(C)CC[C@]3(C)C4=CC=C5C(=CC(=O)C(O)=C5C)[C@]4(C)[C@@H](O)C[C@@]3(C)[C@@H]2C1,31.1% (inactive)
9,Cc1cc(Cl)nc(N2CCN(CCNc3ccnc4cc(Cl)ccc34)CC2)n1,10.5% (inactive)
10,Cc1ccc(C)c2c1sc1nc(N3CCOCC3)c(C#N)c(=O)n12,97.2% (inactive)
11,COc1ccc2c(c1)CC[C@@H]1[C@@H]2CC[C@]2(C)c3c(cc(C#N)c4c3sc3ccccc34)C[C@@H]12,100% (inactive)
12,C=C1C(=O)O[C@H]2[C@H]1CC/C(COC(=O)NCc1ccc(Cn3c(=O)sn(-c4ccc(I)cc4)c3=O)cc1)=C\CC[C@@]1(C)O[C@@H]21,34.1% (inactive)
13,O=C(O)CC(C(=O)O)/C(=C\c1ccccc1)c1ccccc1 (configuration not stated),114% (inactive)
14,CCN(CC)CCOc1ccc(Nc2ncc3cc(-c4c(Cl)cccc4Cl)c(=O)n(CCOC)c3n2)cc1,-22.6% (active)
15,O=C(c1ccc(Br)cc1)C(Br)C(c1ccc(Cl)cc1)C(c1ccccc1)[N+](=O)[O-] (configuration not stated),87.3% (inactive)
16,CN1CCOCCN(C)Cc2ccc3ccc(cc3c2)CN(C)CCOCCN(C)Cc2ccc3ccc(cc3c2)C1,7.33% (active)
17,COc1ccc(CN2C(=O)OC(C)(COC(C)=O)C2=O)cc1 (configuration not stated),107% (inactive)
18,CN(C)c1ccc(/C=N\NC(=O)c2ccc3nc(-c4ccc(Cl)cc4)[nH]c3c2)cc1,4.33% (active)
19,COCCn1cc(-c2csc(-c3c[nH]c4ccc(F)cc34)n2)c2cccnc21,11.8% (inactive)
20,C/C(Cc1ccc(Cl)cc1)=C(\c1ccc(OCCN2CCCCCC2)cc1)c1ccc(OC(=O)c2ccccc2)cc1,6.24% (active)
